PubChem BioAssay AID950 (NMMLSC, 2007)
In all, about 190,000 compounds went through this assay and about 120 (0.063%) were called active. The sample holds actives, similar compounds and a random draw of the others, so the mix is not that of the screen. No stated cut-off is given here; in the data, active means inhibition above about 40%; inconclusive means no clear call, values can overlap the other calls; inactive means below that.

target: Apoptosis regulator Bcl-2 (Homo sapiens) (UniProt P10415); experiment: inhibitors of Bim-Bcl-2 binding, primary screen, biochemical, multiplexed, human Bcl-2 family (AID 950); conditions: Bead-based flow cytometry, Bim peptide-Bcl-2 binding; at 10 µM; active compounds read high;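 further: 0% = no compound wells with probe peptide and 100% = reference peptide inhibitor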
Sequence (P10415 whole entry, looked up): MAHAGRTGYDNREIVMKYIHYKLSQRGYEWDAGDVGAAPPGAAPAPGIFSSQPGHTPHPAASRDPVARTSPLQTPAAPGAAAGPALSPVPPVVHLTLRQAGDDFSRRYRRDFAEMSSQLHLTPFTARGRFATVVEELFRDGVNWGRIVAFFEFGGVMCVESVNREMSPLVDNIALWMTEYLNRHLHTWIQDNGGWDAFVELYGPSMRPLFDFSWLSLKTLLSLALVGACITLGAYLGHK

inhibition, inactive:
O=C(NNS(=O)(=O)c1ccc(F)cc1)c1cnccn1 0%, O=C(O)CCCCCNc1ncnc2ccc(Br)cc12 3%, O=C(NCc1ccncc1)C(=O)NCc1ccco1 -1%, CCOc1ccc(NC(=S)N2CCCCCC2)cc1 -6%, COc1ccc(C(=O)C[n+]2ccc(N)c(C)c2C)cc1 -1%, O=C(C1CCCO1)N(c1ccc(F)cc1)C1C=CS(=O)(=O)C1 (configuration not stated) -2%, Cc1cccc(NC(=S)NCc2ccc3[nH]c4c(c3c2)CCCC4)c1 2%, O=C(CNCc1ccco1)Nc1cc(S(=O)(=O)N2CCOCC2)ccc1N1CCCC1 -2%, CCCC1(C(=O)OC)NC(c2ccco2)C2C(=O)N(C)C(=O)C21 (configuration not stated) -2%, CC(C)c1ccc(C2C(C#N)=C(N)Oc3c2oc(CO)cc3=O)cc1 (configuration not stated) -2%, Fc1cccc(CSc2nnc3ccc(-c4ccncc4)nn23)c1 3%, CCOc1ccc2c(=O)c(-c3ccc4c(c3)OCCCO4)c(C)oc2c1 -3%, CCOc1ccc(NC(=O)CC2C(=O)N(c3ccccc3)C(=O)N2CCOC)cc1 (configuration not stated) 1%, COc1cc(COCC(O)CN2CCN(Cc3ccc4c(c3)OCO4)CC2)cc(OC)c1OC (configuration not stated) -1%, Cc1ccc(NC(=S)NC(=O)/C=C/c2ccc(Cl)cc2)cc1 -10%, CC(C)CNC(=S)NC(=O)c1ccc(Cl)cc1 0%, O=C(CN1CCN(c2ncccn2)CC1)Nc1ccccc1C(F)(F)F -2%, COc1cc([N+](=O)[O-])ccc1NC(=S)N1CCN(c2ccccn2)CC1 0%, COc1ccc(/C=C/C(=O)OCC(=O)NCc2cccs2)cc1OC 0%, CCc1ccc(C2N3CC4([N+](=O)[O-])CN2CC([N+](=O)[O-])(C3)C4(C)C)cc1 (configuration not stated) -9%, COc1ccc(NC(=S)NCc2cccs2)c(OC)c1 -4%, CC1(C)C(c2cccs2)=[N+]([O-])C2(CCCCC2=O)N1O (configuration not stated) -5%, Cn1cc(CCC(=O)N2CCCC(C(=O)c3ccc(C(C)(C)C)cc3)C2)cn1 (configuration not stated) -5%, CSCc1cc(N2CCOCC2)nc(SCc2ccc(Cl)cc2Cl)n1 -12%, CCN1CCc2nc(NC(=O)c3cc(F)c(F)cc3Cl)sc2C1 -5%, COc1ccc(-c2csc(NC(=O)c3ccc(N4C(=O)CCC4=O)cc3)n2)cc1OC -4%, CCOC(=O)C1CCN(c2ncnc3c2c(-c2ccccc2)cn3-c2ccc(C)cc2)CC1 -5%, CN(NC(=O)C1CC(=O)N(c2ccccc2)C1)C1=NS(=O)(=O)c2ccccc21 (configuration not stated) -2%, CNC(=O)c1[nH]cnc1C(=O)N[C@@H](CC(C)C)C(=O)OCc1ccccc1 -3%, S=C(NCc1ccco1)Nc1ccc2c(c1)OCCO2 -1%, COc1ccccc1-n1ccnc1SCC(=O)NC(C)(C)C -11%, CC(=O)c1cc(C#N)c(N2CC(C)OC(C)C2)nc1C (configuration not stated) -4%, O=C(CSc1ccc(-c2ccc(F)cc2)nn1)Nc1ccc2c(c1)OCCO2 -6%, CCc1nnc(NC(=O)CCN(c2ccc(C)cc2)S(=O)(=O)c2ccccc2)s1 0%, Cc1ccc(Cl)cc1NC(=S)N(CCN(C)C)Cc1cccs1 -4%, O=C(O)CS/C(=C\c1ccc(F)cc1)c1nc2ccccc2s1 7%, COc1ccc(N(CC(=O)Nc2ccc(C)cc2C)S(=O)(=O)c2ccccc2[N+](=O)[O-])c(OC)c1 -1%, CCN(CC(=O)NCc1cccs1)C(=O)c1ccccc1F 1%, O=C(c1ccc(Br)o1)N(c1ccccn1)C1CCCCC1 -16%, COc1cccc(CNC(=O)CCC2CCCN(C(=O)c3cc(C)[nH]n3)C2)c1 (configuration not stated) -4%, COC(=O)c1c(NC(=O)CCCC(=O)O)sc2c1CCCCC2 -3%, O=C1CCCC2=C1C(c1cccs1)CC(=O)N2c1ccc(F)cc1 (configuration not stated) 4%, Cc1sc2c(c1C)c(=O)n(-c1ccccc1)c(=O)n2CC(=O)NCC1CCCO1 (configuration not stated) 1%, CCOC(=O)N1CCN(Cc2nc(Cc3cccc(C(F)(F)F)c3)no2)CC1 -6%, CCCN(CCC)c1ccc(C(O)c2nnc(-c3ccccc3)o2)cc1 (configuration not stated) -5%, Nc1nnc(SCn2nnc3ccccc3c2=O)s1 -5%, CC(=O)N1CC(C)c2scc(C)[n+]2-c2ccccc21 (configuration not stated) 2%, CCOC(=O)CNC(=O)/C=C/c1c(Cl)cccc1Cl 4%, COc1ccc(Cl)cc1NC(=O)COC(=O)C(CC(C)C)N1C(=O)C2CC=CCC2C1=O (configuration not stated) -9%, O=C(N/N=C/c1ccccn1)c1ccc(S(=O)(=O)N2CCCCCC2)cc1 0%, CCN(CC)CCCNC(=O)Cn1cnc2sc(C)c(S(=O)(=O)N3CCN(c4ncccn4)CC3)c2c1=O -3%, Cc1ccc(C(NC(=O)N2CCCC2)C(Cl)(Cl)Cl)cc1F (configuration not stated) -1%, C/C(CC(=O)Nc1ccc(C)cc1C)=N\NC(=O)C(C)C 0%, CCOC(=O)C1CCCN(C(=O)/C=C/c2ccc(OC)cc2)C1 (configuration not stated) -3%, CCc1nnc(NC(=O)CSc2nnnn2-c2cccc(C(C)=O)c2)s1 -2%, CCC1CCCCN1S(=O)(=O)Cc1ccccc1Cl (configuration not stated) 1%, COc1cccc(NC(=O)COC(=O)CCOc2ccccc2OC)c1 -2%, COCCN(C(=S)Nc1ccccc1OC)C1CCN(C(C)C)CC1 -1%, CN(C)CCOCCOc1ccc(Cl)c2ccccc12 -7%, CC(O)c1nc2ccccc2n1Cc1ccc([N+](=O)[O-])cc1 (configuration not stated) -5%

inhibition, active:
Cc1cc(Cl)c(S(=O)(=O)NCC2CCCO2)cc1OCC(N)=O (configuration not stated) 79%, CCOc1ccccc1/C=N/NC(=O)CNC(=O)COc1ccccc1 79%
